# Results filed as inconclusive are left out. The source made the active and inactive calls. The call rests on the fitted dose curve; in most records, active means well fitted inhibition curve with a large enough effect; inconclusive means small, poorly fitted or top-dose-only effect; inactive means flat fitted curve, though single readings scatter.
# Target: Dual specificity tyrosine-phosphorylation-regulated kinase 1A (Homo sapiens) (UniProt Q13627)
# Test: Confirmation Assay for Inhibitors of Dyrk1a (Kinase-Glo Assay): KU probe
# Conditions: Kinase-Glo ATP luminescence
# From the text: NIH Molecular Libraries Probe Production Centers Network [MLPCN] NIH Chemical Genomics Center [NCGC] MLSCN Grant: 1R03MH084827-01 PI Name: Tom Misteli NCGC Assay Overview: The CMGC group of protein kinases which includes CDK-like kinases (Clk) and Dyks are essential kinases found in all eukaryotes. Clks have been implicated to play a role in the regulation of alternative splicing; while Dyrks, in particular over expression of Dyrk1A, has been linked to diseases as Down syndrome (DS; OMIM 190685) and Alzheimer disease (AD; OMIM 104300). Among the members of the CMGC group, the Clks and the Dyrks are very closely related therefore to determine validity and selectivity of an active compound observed in the CLK4 qHTS screen (AID:1770), a bioluminescent counter-screen against Dyrk1A was developed. […]
# NCGC Assay Protocol Summary: Two uL/well of substrate solution (8uM Dyrktide, 2uM ATP, 25mM Tris-HCl pH 7.5, 10mM MgCl2 , 0.5mM EGTA, 5mM cystein, 0.01% Triton X-100 final concentration) was dispensed into 1536-well assay plates (Greiner, solid white, medium-binding plates) with Aurora Discovery BioRAPTR Flying Reagent Dispenser (FRD, Beckton-Dickenson). […] The plates were spun for 30 seconds (1000 rpm) and incubated at ambient temperature for 2 minutes followed by a luminescence read using Perkin Elmer ViewLux plate reader at 3 seconds exposure time and 2x binning.
compound,measurement,value
Cc1cc(CNc2ccnc(-c3ccc4c(c3)OCO4)n2)cnc1F,Potency,18.4 µM (active)
